For test [1], the system named is Human papillomavirus type 1a protein E7 (residues 44-93). The experiment in a line: HPV1a E7 fragment binders on microarrays, primary screen, biochemical, small-molecule microarray, residues 44-93, 635 nm fluorescence (AID 1108).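 Note: E7 fragment applied at 1 µg/mL in TBST for 1 h at 4 C; score combines spot fluorescence with its signal to noise ratio.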 To be noted: small-molecule microarray binding, fluorescence 635 nm; higher = more signal.
Test [2] is described as follows: modulators of HCV replicon luciferase signal, primary screen, HCV replication inhibitor project, Huh7 cells, luciferase reporter (AID 1109).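 Note: huh7 hepatoma cells harbouring a luciferase neomycin HCV replicon reporter; luciferase luminescence as measure of HCV replicon replication; test concentration not given here.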 To be noted: 48 h, higher = more signal. (In antiviral work, replicon cells carry a viral genome segment that copies itself.)
Test [3] deals with Left-right determination factor 2 (Homo sapiens) (UniProt O00292). The test is described as follows: LEFTY2 binders on small-molecule microarrays, primary screen, biochemical, small-molecule microarray, 635 nm fluorescence scan (AID 1110). To be noted: LEFTY2 binding, higher = more signal.
Sequence of Left-right determination factor 2 (Homo sapiens) (O00292 whole entry, looked up): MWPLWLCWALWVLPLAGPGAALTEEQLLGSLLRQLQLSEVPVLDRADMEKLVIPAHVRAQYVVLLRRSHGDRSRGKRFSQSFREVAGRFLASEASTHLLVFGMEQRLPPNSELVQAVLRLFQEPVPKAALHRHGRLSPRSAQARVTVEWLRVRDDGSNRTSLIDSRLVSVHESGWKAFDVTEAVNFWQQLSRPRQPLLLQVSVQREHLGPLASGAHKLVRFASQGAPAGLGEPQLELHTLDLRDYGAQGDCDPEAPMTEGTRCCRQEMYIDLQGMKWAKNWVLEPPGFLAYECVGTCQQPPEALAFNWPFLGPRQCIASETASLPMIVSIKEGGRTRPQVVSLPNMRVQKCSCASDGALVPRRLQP
For test [4], the target named is Calmodulin-1 (Homo sapiens) (UniProt P0DP23). The experiment in a line: CALM1 binders on microarrays, EGTA buffer, profiling panel, biochemical, small-molecule microarray, Cy5-labelled CALM1 (AID 1111).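 Note: labelled calmodulin applied in Tris saline Tween buffer holding calcium plus EGTA and DTT.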 To be noted: Cy5-CALM1 binding fluorescence, higher = more signal.
The target is the same in test [5]. The test is described as follows: calcium-bound CALM1 binders on microarrays, profiling panel, artefact control for SMM control-protein annotation, biochemical, small-molecule microarray, Cy5-labelled CALM1, plus calcium (AID 1112).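 Note: score merges spot fluorescence with signal to noise from triplicate slides.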 To be noted: Cy5-CALM1 binding fluorescence, higher = more signal.
Test [6] can be described thus: small-molecule microarray binders of probe aWnt5a, primary screen, biochemical, biotinylated probe, 635/667 nm fluorescence (AID 1113).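 Note: score merges 667 nm fluorescence intensity with signal-to-noise per printed feature.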 As to conditions: higher = more signal.
A short description of test [7]: small-molecule microarray binders of probe aShh, primary screen, biochemical, biotinylated probe, 635/667 nm fluorescence (AID 1114).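 Note: probe is biotin-labelled aShh protein from a stem cell growth factor screen; measures binding of labelled protein to compounds printed on the slide; score merges feature fluorescence at 667 nm with signal-to-noise.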 As to conditions: higher = more signal.
The nature of test [8]: small-molecule microarray binders of probe aNog, primary screen, biochemical, biotinylated probe, 635/667 nm fluorescence (AID 1115).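 Note: probe is biotinylated aNog protein used at 0.15 µg/mL for 1 h at 4 C; z-score combines 667 nm fluorescence of each spot with its signal to noise.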 As to conditions: higher = more signal.
Test [9] has as its target Torsin-1A-interacting protein 1 (Homo sapiens) (UniProt Q5JTV8). The experiment in a line: LAP1 binders from COS7 cell lysate, primary screen, small-molecule microarray, 635/667 nm fluorescence (AID 1116). To be noted: COS7-hLAP1 lysate binding, 635 nm fluorescence, higher = more signal.
In test [10] the target is Alpha-bungarotoxin (Bungarus multicinctus) (UniProt P60615). The experiment in a line: alpha-bungarotoxin binders on microarray, profiling panel, artefact control for SMM control protein annotation, biochemical, small-molecule microarray, Alexa647 label, 635/667 nm fluorescence (AID 1117). To be noted: alpha-BTX-A647 binding fluorescence, higher = more signal.
Sequence of Alpha-bungarotoxin (Bungarus multicinctus) (P60615 whole entry, looked up): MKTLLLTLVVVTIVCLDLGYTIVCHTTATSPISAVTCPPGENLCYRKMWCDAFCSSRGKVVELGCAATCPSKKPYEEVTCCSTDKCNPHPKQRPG
In a further test the target is Albumin (Bos taurus) (UniProt P02769). The experiment in a line: bovine serum albumin binders on microarray, profiling panel, artefact control for SMM control protein annotation, biochemical, small-molecule microarray, Alexa647 label, 635/667 nm fluorescence (AID 1118).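 Note: score merges 667 nm emission intensity and signal-to-noise per printed compound spot.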 As to conditions: BSA-A647 binding, fluorescence 635 nm, higher = more signal.
Sequence of Albumin (Bos taurus) (P02769 whole entry, looked up): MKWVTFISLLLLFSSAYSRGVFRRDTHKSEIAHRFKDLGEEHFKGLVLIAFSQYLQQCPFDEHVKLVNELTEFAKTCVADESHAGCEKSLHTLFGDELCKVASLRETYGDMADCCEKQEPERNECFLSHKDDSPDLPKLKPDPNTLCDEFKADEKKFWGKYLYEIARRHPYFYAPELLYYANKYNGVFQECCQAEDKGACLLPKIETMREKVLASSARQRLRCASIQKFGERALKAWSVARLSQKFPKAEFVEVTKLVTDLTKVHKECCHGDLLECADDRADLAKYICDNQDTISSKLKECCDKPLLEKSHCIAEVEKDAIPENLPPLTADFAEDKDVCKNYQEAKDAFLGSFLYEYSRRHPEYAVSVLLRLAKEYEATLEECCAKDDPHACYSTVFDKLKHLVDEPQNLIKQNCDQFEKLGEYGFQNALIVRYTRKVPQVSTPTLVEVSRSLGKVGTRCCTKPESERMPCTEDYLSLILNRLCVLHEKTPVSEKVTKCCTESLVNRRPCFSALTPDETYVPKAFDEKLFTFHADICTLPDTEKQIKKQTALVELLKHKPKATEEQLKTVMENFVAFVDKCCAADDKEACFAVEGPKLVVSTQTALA
Test [11] can be described thus: small-molecule microarray binders of probe aXIP, primary screen, biochemical, NeuroSMM set, 635/667 nm fluorescence (AID 1119).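 Note: probe is the protein aXip251-270 applied at 1 µg/mL to compound-printed slides; binding of probe to printed compounds measured as 667 nm fluorescence plus signal to noise.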 To be noted: higher = more signal, called active from +8 up or from −8 down.
Test [12] can be described thus: small-molecule binders of probe aNOTCH3, primary screen, biochemical, small-molecule microarray, 635/667 nm fluorescence (AID 1120).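 Note: probe is a biotin-tagged antibody raised against NOTCH3 rather than NOTCH3 protein; score merges spot fluorescence near 667 nm with spot signal to noise.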 As to conditions: higher = more signal.
A short description of test [13]: small-molecule binders of probe aNOTCH2, primary screen, biochemical, small-molecule microarray, 635/667 nm fluorescence (AID 1121).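 Note: score merges feature fluorescence read at 667 nm with its signal to noise.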 As to conditions: higher = more signal.
Test [14] addresses Carbonic anhydrase 2 (Homo sapiens) (UniProt P00918). The test is described as follows: CAII small-molecule binders, profiling panel, biochemical, small-molecule microarray, Alexa647-labelled CAII (AID 1122). To be noted: CAII-A647 binding fluorescence, higher = more signal.
Test [15] is described as follows: COS7 lysate on small-molecule microarray, probe aHis, 635 nm (AID 1123).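 Note: z-score combines 667nm fluorescence intensity with signal-to-noise per printed compound spot.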 To be noted: COS7 cell lysate, fluorescence, higher = more signal.
The nature of test [16]: compound binding in COS7 lysate, probe aLAP1, primary screen, cell lysate, small-molecule microarray (AID 1124).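 Note: lysate comes from COS7 cells expressing LAP1 and is applied at 0.3 µg/mL; score merges spot fluorescence near 667 nm with signal-to-noise over triplicate slides.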 To be noted: probe aLAP1, fluorescence, higher = more signal.
The next test relates to Sam68 (KHDRBS1). The experiment in a line: Sam68 small-molecule binders, primary screen, biochemical, small-molecule microarray, 635 nm fluorescence (AID 1125).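 Note: score merges 667 nm channel intensity with signal to noise over triplicate slides.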 As to conditions: small-molecule microarray binding, higher = more signal.
Test [17] concerns Chordin-like protein 2 (CHRDL2). The experiment in a line: CHRDL2 small-molecule binders, primary screen, biochemical, small-molecule microarray, 635 nm fluorescence (AID 1126).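 Note: printed compound slides probed with Chrdl2 protein at 4 µg/mL for 1 h at 4 C; score merges 667 nm emission intensity with signal to noise over three replicate slides.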 To be noted: small-molecule microarray binding, fluorescence 635 nm; higher = more signal.
The target in test [18] is Concanavalin-A (Canavalia ensiformis) (UniProt P02866). The test is described as follows: ConA small-molecule binders, primary screen, artefact control for SMM control protein annotation, biochemical, small-molecule microarray, Alexa647 label, 635 nm (AID 1127).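 Note: z combines 667 nm emission intensity with signal-to-noise across three replicate slides.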 To be noted: ConA-A647 binding fluorescence, higher = more signal.
Sequence of Concanavalin-A (Canavalia ensiformis) (P02866 whole entry, looked up): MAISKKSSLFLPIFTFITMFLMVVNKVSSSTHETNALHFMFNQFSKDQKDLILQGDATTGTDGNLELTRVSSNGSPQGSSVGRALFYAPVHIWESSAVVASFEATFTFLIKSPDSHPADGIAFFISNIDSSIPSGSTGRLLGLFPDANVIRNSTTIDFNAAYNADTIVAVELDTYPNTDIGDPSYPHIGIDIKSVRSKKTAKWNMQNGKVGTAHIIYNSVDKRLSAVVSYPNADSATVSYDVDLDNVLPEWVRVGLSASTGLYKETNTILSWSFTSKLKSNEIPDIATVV

In PubChem BioAssay one finds composite z-score, z-score and composite Z-score data, which are given here for six compounds.

Calls of active or inactive are those of the source.

Sequence of Torsin-1A-interacting protein 1 (Homo sapiens) (Q5JTV8 whole entry, looked up): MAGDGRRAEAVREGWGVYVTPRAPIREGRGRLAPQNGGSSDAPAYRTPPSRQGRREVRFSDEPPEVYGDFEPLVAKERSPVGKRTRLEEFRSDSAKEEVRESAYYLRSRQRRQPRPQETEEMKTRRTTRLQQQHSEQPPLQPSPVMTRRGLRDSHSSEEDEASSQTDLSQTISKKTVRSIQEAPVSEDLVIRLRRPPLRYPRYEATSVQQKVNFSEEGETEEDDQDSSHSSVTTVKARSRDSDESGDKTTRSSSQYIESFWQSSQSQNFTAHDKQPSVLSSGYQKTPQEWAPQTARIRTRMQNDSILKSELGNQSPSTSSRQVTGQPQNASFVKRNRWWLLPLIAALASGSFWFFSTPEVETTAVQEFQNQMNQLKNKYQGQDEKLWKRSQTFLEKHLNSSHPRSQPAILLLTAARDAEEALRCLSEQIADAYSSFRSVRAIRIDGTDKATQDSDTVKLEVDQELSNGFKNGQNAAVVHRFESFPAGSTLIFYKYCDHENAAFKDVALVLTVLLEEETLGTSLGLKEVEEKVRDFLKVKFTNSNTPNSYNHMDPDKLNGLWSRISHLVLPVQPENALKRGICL

For the compound `COCCOC(=O)N1C(=O)[C@@]2(c3cc(C#CC4=CCCCC4)ccc31)[C@H](C(=O)N1CCCCCCC1)[C@H]1C(=O)O[C@H](c3ccccc3)[C@H](c3ccccc3)N1[C@@H]2c1ccc(OCCO)cc1`, the composite z-score in test [1] came to 1.18; in test [3], 0.654; in test [4], 1.02; in test [5], 1.04; in test [6] it was 0.302; in test [7] it was 0.936. Also, the composite z-score was -0.412 in test [8]; 1.05 in [9]; 0.845 in test [10]; -0.0202 with Albumin (Bos taurus); 0.677 in [12]; 0.0424 in [13]. The composite z-score in [14] amounted to 0.399; in test [15], 0.387; in [16], 0.722; in the test on Sam68 (KHDRBS1) it was 0.865; in [17], 0.652; in test [18] it was 1.11. The compound further yielded a z-score in test [2] of -2.08. For the same compound, in test [11], the composite Z-score is 0.196 (inactive).

As to `COCCOC(=O)N1C(=O)[C@@]2(c3cc(C#CCNC(N)=O)ccc31)[C@H](c1ccc(OCCO)cc1)N1[C@H](c3ccccc3)[C@H](c3ccccc3)OC(=O)[C@H]1[C@@H]2C(N)=O`, the composite z-score in test [1] is 1.33; in test [3] it was 0.437; in test [4], 0.741; in test [5], 0.585; in test [6], -0.089; in test [7], 0.225. For the same compound, the composite z-score in [8] is 0.54; in [9] it was 0.803; in test [10] it was 0.667; in the test with Albumin (Bos taurus), 0.319; in [12], 0.116; in test [13], -0.01. Besides, the composite z-score in test [14] worked out at 0.264; in test [15], 1.13; in test [16] it was 0.439; in the test on Sam68 (KHDRBS1), 1.13; in test [17], 0.457; in [18] it was 1.08. The z-score in test [2] is -0.106. In addition, the composite Z-score in test [11] is 0.658 (inactive).

For `O=C(O)[C@H]1C[C@H]2C(=O)N[C@@H](Cc3ccccc3)C(=O)N2[C@H]1c1cccc(OCCO)c1`, the composite z-score in test [1] is 0.0635; in test [3] it was 0.978; in test [4] it was -0.309; in test [5], -0.411; in test [6], 0.0079; in test [7] it was -0.214. The composite z-score was 0.185 in test [8]; 0.543 in [9]; 0.366 in test [10]; -1.09 with Albumin (Bos taurus); 0.182 in [12]; -0.0609 in [13]. Further, the composite z-score was 0.634 in [14]; 0.26 in [15]; -0.0699 in test [16]; 1.05 in the test with Sam68 (KHDRBS1); 1.01 in [17]; 0.95 in [18]. The compound also returned a z-score in [2] of 4.5. Also, in [11], the composite Z-score is 0.309 (inactive).

In the case of `CCOC(=O)C[C@H]1[C@H](OC(=O)c2ccc(-c3ccccc3)cc2)[C@@H](NC(=O)CC(C)C)c2cc(OCCCO)ccc2N1C(=O)c1ccccc1`, the composite z-score is 1.07 in test [1]; 0.0613 in test [3]; 0.232 in test [4]; 0.462 in [5]; -0.0718 in test [6]; -0.2 in test [7]. In addition, the composite z-score in test [8] is -0.1; in test [9], 0.266; in [10], 0.198; with Albumin (Bos taurus) it was 0.506; in test [12], -0.0057; in [13], -0.124. In addition, the composite z-score in [14] is 0.108; in test [15] it was 0.806; in test [16], -0.2; in the test with Sam68 (KHDRBS1), 1.03; in test [17] it was 0.0549; in test [18], 0.27. In [2], this compound yielded a z-score of -1.96. Also, in test [11], the composite Z-score is -0.221 (inactive).

Turning to `O=C1C2C=CC(C(O)c3ccco3)N(Nc3ccccc3)C2C(=O)N1c1ccccc1` (stereo not given), the composite z-score in test [1] is -0.335; in [3] it was -0.756; in [4] it was -0.136; in [5], 0.245; in [6] it was -0.006; in test [7], 0.0121. Besides, the composite z-score in test [8] is 0.181; in test [9], -0.479; in [10] it was -0.0188; with Albumin (Bos taurus) it was 0.507; in [12], -0.153; in [13] it was -0.141. The composite z-score was 0.757 in test [14]; 0.467 in [15]; -0.102 in test [16]; -0.161 with Sam68 (KHDRBS1); -0.727 in test [17]; -0.222 in [18]. Besides, the z-score in [2] came to 0.305. Also, in [11], the composite Z-score is 0.0089 (inactive).

Regarding `COc1cccc(/C=C(\C#N)C(=O)Nc2c(C)n(C)n(-c3ccccc3)c2=O)c1`, the composite z-score is 1.11 in test [1]; 0.303 in test [3]; 1.27 in test [4]; 0.0209 in test [5]; -0.0894 in test [6]; -0.223 in test [7]. Moreover, the composite z-score in test [8] was -0.0899; in test [9], 0.569; in [10], 1.19; with Albumin (Bos taurus), 0.998; in [12], -0.053; in test [13], -0.0454. Also, the composite z-score was 0.767 in test [14]; 0.366 in test [15]; -0.0921 in test [16]; 0.949 in the test with Sam68 (KHDRBS1); -0.194 in [17]; 1.14 in test [18]. Further, in [2], the z-score is -0.479. The composite Z-score in [11] is -0.359 (inactive).
